# PubChem BioAssay AID504909 (Southern Research Specialized Biocontainment Screening …, 2011)
# Measured potencies and affinities stand elsewhere. Active and inactive are the calls of the source. How the calls were made is not given here.
# Assay: Vero cell cytotoxicity, dose response, cytotoxicity control for M. tuberculosis growth inhibitor project, Vero cells, purified and synthesized compounds, set 5 (AID 504909)
# Conditions: series mostly up to 100 µM; viability: at the top concentration
row,Compound,viability
1,O=C(CSc1ncccn1)NC1CCCCC1,96.3% (inactive)
2,O=C(CSc1ccccn1)NC1CCCCC1,91% (inactive)
3,Cc1c[nH]c(=S)[nH]c1=O,103% (inactive)
4,Cc1cccc(/C=C/C(=O)c2ccc([N+](=O)[O-])o2)c1,106% (inactive)
5,Cc1ccc(NC(=O)COC(=O)CCc2c[nH]c3ccccc23)cc1[N+](=O)[O-],102% (inactive)
6,Cc1cnc(SCC(=O)NC2CCCCC2)[nH]c1=O,97.2% (inactive)
7,Cc1nc(SCc2ccccc2Cl)[nH]c(=O)c1C,104% (inactive)
8,CN1CCC(NC(=O)CSc2nc3ccccc3c(=O)[nH]2)CC1,102% (inactive)
9,CN(C)C(=O)CSc1nc2ccccc2c(=O)[nH]1,88.3% (inactive)
10,Cc1nc(SCC(=O)NC2CCCC2)[nH]c(=O)c1C,91.4% (inactive)
11,O=C(CSc1nc2ccccc2c(=O)[nH]1)NCc1ccc(Cl)cc1,82.8% (inactive)
12,O=C(CSc1nc2ccccc2c(=O)[nH]1)N1CCOCC1,99.1% (inactive)
13,NC(=O)CSc1nc2ccccc2c(=O)[nH]1,97.1% (inactive)
14,CC(C)CCNC(=O)CSc1nc2ccccc2c(=O)[nH]1,99.5% (inactive)
15,CCC(Sc1nc2ccccc2c(=O)[nH]1)C(=O)NC1CCCCC1 (configuration not stated),99.5% (inactive)
16,CC(C)CCNC(=O)CSc1nc2c(c(=O)[nH]1)CCC2,88.5% (inactive)
17,Cn1c(SCC(=O)NC2CCCCC2)nc2ccccc2c1=O,110% (inactive)
18,NC(=O)c1cnccn1,97.8% (inactive)
19,O=C(CSc1nc2ccccc2c(=O)[nH]1)NC1CCCCC1,96.5% (inactive)
20,O=c1[nH]c(=S)[nH]c2ccccc12,81.5% (inactive)
21,CC1CCN(C(=O)CSc2nc3ccccc3c(=O)[nH]2)CC1,92.3% (inactive)
22,Cc1cc(=O)[nH]c(=S)[nH]1,104% (inactive)
23,CCCc1cc(C(N)=S)ccn1,89.3% (inactive)
24,O=C(CSc1nc2ccccc2c(=O)[nH]1)NC1CCCC1,95.4% (inactive)
25,CN[C@@H]1[C@H](O[C@H]2[C@H](O[C@H]3[C@H](O)[C@@H](O)[C@H](N=C(N)N)[C@@H](O)[C@@H]3N=C(N)N)O[C@@H](C)[C@]2(O)C=O)O[C@@H](CO)[C@H](O)[C@H]1O,106% (inactive)
26,Cc1nc(SCC(=O)N(C)c2ccccc2)[nH]c(=O)c1C,95.4% (inactive)
27,O=C(CSc1nc2c(c(=O)[nH]1)CCC2)NC1CCCCC1,96.3% (inactive)
